# Screens from PubChem.
# In the library only some 7.5% were active in any assay of this set; here they are far more common.
# Rab9 prom act: Rab9 promoter activation; Huh7 Rab9 promoter-luciferase reporter, luminescence, 24 h; Potency, µM (series often up to 9.22 µM), for inactives: at the highest dose activation, negative = inhibition, actives largely listed as activators; 320,000 compounds, 2.8% hits; further: % of control where 0% means no effect; nearly all actives have a fitted effect of over 60% in size
#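 Huh7 cells stably carrying Rab9 promoter–luciferase reporter, plated 1500 cells/well, compound added after 2 h and incubated 24 h at 37 °C; luciferase luminescence then read after 10 min with detection reagent.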
# SMN2 splice up: enhancers of SMN2 splice variant expression | HEK293 SMN2-luciferase splicing reporter, luminescence, 30-36 h | Potency, µM (highest dose often 46.1 µM), for inactives: top-dose activity change, positive = activation, hits mostly activators | 210,000 compounds, 2.8% hits | AID 1458; further: % of control where 0% means no effect; nearly all actives have a fitted effect of over 55% in size
#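 HEK293 cells carry an SMN2 minigene-luciferase reporter in which exon 7 inclusion puts luciferase in frame. Cells were seeded at 2000 cells/well, attached for 10-12 hours, then exposed to compounds for 30-36 hours at 37C before ONE-Glo luminescence.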
# FLuc modulator: firefly luciferase modulation, counter-screen for miR-21 project. Potency, µM (series often up to 57.5 µM), for the others: at the highest dose activity change, negative = inhibition, actives largely listed as inhibitors. P08659. 360,000 compounds, 6.9% hits. purified FLuc, Km substrates, luminescence inhibition;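 further: plate controls were vehicle for no effect and reference inhibitor for full effect; nearly all actives have a fitted effect of over 55% in size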
# Target sequence (P08659 whole entry, looked up): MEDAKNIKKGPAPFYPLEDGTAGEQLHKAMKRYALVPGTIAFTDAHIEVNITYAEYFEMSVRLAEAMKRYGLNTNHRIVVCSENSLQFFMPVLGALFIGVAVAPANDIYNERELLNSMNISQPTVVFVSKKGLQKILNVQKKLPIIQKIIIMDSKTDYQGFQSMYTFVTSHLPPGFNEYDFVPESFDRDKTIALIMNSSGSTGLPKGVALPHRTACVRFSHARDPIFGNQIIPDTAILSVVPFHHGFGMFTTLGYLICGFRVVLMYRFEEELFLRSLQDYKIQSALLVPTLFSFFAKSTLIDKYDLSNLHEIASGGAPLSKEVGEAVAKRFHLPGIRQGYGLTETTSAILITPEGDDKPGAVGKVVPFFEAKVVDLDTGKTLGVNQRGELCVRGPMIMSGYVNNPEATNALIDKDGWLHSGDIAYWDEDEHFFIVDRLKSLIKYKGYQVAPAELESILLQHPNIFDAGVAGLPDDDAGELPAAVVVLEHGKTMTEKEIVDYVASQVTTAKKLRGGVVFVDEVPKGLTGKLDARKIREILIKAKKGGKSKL
#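 Purified P. pyralis luciferase, 10 nM final, with Km-level 10 uM D-luciferin and 10 uM ATP in 50 mM Tris acetate pH 7.5, 10 mM Mg acetate, 0.01% Tween-20, 0.05% BSA; 6-point qHTS titration about 60 µM downward; luminescence read.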
# ELG1 genotox: induces genotoxicity in HEK293T cells with luciferase-tagged ELG1. HEK293T ELG1-luciferase reporter, luminescence, 16 h. Potency, µM (highest dose often 46 µM), without a hit: at the top dose activity change, positive = activation, actives largely listed as activators. 330,000 compounds, 1.3% hits. AID 504466; further: % of control where 0% means no effect; nearly all actives have a fitted effect of over 60% in size
#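 Genotoxicity was scored as increased ELG1-luciferase reporter signal, measured by ONE-Glo luminescence (30 min, room temperature). Compound or vehicle exposure of the HEK293T reporter cells lasted 16 hr at 37°C.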
# KinaseGlo FLuc: blocks Kinase-Glo luciferase, a counter-screen artifact; Kinase-Glo luciferase, ATP luminescence, 8 min; Potency, µM (titrated, usually from 38.3 µM), for the others: at the top dose activity change, negative = inhibition, most hits filed as inhibitors; 200,000 compounds, 0.28% hits; AID 1379; further: on the % scale 0 is the no-effect control and ±100 the full control effect; nearly all actives have a fitted effect of over 60% in size
#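 Substrate mix (final 50 mM imidazole pH 7.2, 50 mM KCl, 7 mM MgCl2, 10 uM ATP, 0.01% Tween 20, 0.05% BSA) plus pin-tool compound, then Kinase-Glo detection mix; 8 min ambient, luminescence read.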
# NPC1 promoter act: activators of NPC1 promoter. Huh7 NPC1 promoter luciferase reporter, 24 h. Potency, µM (titrated, usually from 9.22 µM), without a hit: top-dose activation, most hits filed as activators. 320,000 compounds, 2.4% hits; further: % of control where 0% means no effect; nearly all actives have a fitted effect of over 60% in size
#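 Readout is luciferase luminescence, reflecting NPC1 promoter activation in stably transfected Huh7 cells after 24 h compound exposure at 37 °C in reduced-serum medium with 10% FBS.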
# * = called active by the depositor; ? = inconclusive; / = no result shown; [ ] = remark or other dose. The call rests on the fitted dose curve; in most records, active means well fitted curve in the direction sought with a large enough effect; inconclusive means small, poorly fitted or top-dose-only effect, or another doubt; inactive means no such curve, though single readings can be large; an effect the other way counts as inactive or inconclusive. Potency means the concentration at half of the fitted maximal effect.
SMILES,Rab9 prom act,SMN2 splice up,FLuc modulator,ELG1 genotox,KinaseGlo FLuc,NPC1 promoter act
COC1=C/C(=C/c2c(N)n3nc(CC(=O)N4CCCC4)sc3nc2=O)C=CC1=O,0%,/,3%,0%,/,2%
O=C(NC1CC1)c1sc2ccccc2c1Cl,?,/,15µM*,?,/,?
O=S(=O)(Nc1cccc(-c2ccc(N3CCCCC3)nn2)c1)c1cccc(F)c1,/,/,2.4µM*,/,/,/
Cc1ccnc(NC(=O)CCN2C(=O)c3ccccc3S2(=O)=O)n1,7%,/,3%,-12%,/,10%
O=C(NCC1COc2ccccc2O1)c1ccco1 (stereo unspecified),10%,/,-2%,6%,-1%,3%
O=C(OCc1cc(=O)n2nc(-c3cccs3)sc2n1)c1ccc(Cl)cc1,/,/,-3%,/,/,/
CCCOc1ccc(-c2nnc(N)s2)cc1,?,?,7.6µM*,18µM*,-4%,?
O=C(O)c1ccc(-c2nc(-c3cccc(C(F)(F)F)c3)cs2)cc1,-2%,2%,?,4%,2%,24%
N#Cc1cccc(NC(=O)Nc2cccs2)c1,15%,-18%,15µM*,-1%,-5%,19%
Cc1cccnc1NC(=O)NC(=O)c1ccc(C(C)(C)C)s1,2.2µM*,/,5.4µM*,?,/,?
Nc1nnc(/C=C/c2ccccc2)s1,?,/,24µM*,?,-8%,?
Cc1ccc(NC(=O)CN2C(=O)S/C(=C\c3ccc(-c4cccc(C(=O)O)c4C)o3)C2=O)cc1,4%,13%,?,2%,16%,0%
COc1cc(-c2nc(SCC(=O)Nc3ccc4c(c3)OCO4)c(-c3ccccc3)[nH]2)cc(OC)c1OC,/,?,8.5µM*,/,/,/
CCOC(=O)N1CCN(C(=O)CSCC(=O)Nc2nc(-c3ccc(-c4ccccc4)cc3)cs2)CC1,?,-2%,-16%,2.6µM*,-3%,?
Cc1csc2ncc(C(=O)Nc3ccccc3F)c(=O)n12,?,13µM*,?,12µM*,-4%,?
Cc1ccn2c(NC3CCCC3)c(-c3cccs3)nc2c1,?,9%,19µM*,-3%,-13%,16%
CCc1cccc(NC(=O)Nc2csc3c2CCCC3)c1,/,16%,?,/,/,/
CCCOc1ccc(C(=O)NNC(=S)NC(=O)c2cc(-c3ccc(Cl)cc3)nc3ccccc23)cc1,-6%,-9%,?,-5%,-5%,-9%
COc1ccccc1CNc1ccc(-c2nc(C)no2)cc1[N+](=O)[O-],/,/,13µM*,/,/,/
COc1ccc(C(=O)Cc2cc3ccccc3oc2=O)cc1,?,/,12µM*,?,/,3.5µM*
COc1cc(NC(=O)COCc2cc(-c3ccc(F)cc3)on2)cc(OC)c1OC,/,-52%,-1%,/,/,/
CC(=O)c1cccc(OCc2cc(C(=O)N(C)Cc3cnccn3)no2)c1,2.5µM*,/,?,?,/,?
COc1cccc(NC(=O)C2CCN(S(=O)(=O)c3c(C)noc3/C=C/c3cccs3)CC2)c1,/,-27%,-6%,/,/,/
COc1ccc(/C=C2\SC(=S)N(CC(=O)NCCO)C2=O)cc1,3%,-13%,9.5µM*,14%,0%,-3%
c1cncc(-c2nc(-c3ccc4c(c3)OCO4)cs2)c1,1.6µM*,/,4.8µM*,?,-3%,2.8µM*
SMILES,Rab9 prom act,SMN2 splice up,FLuc modulator,ELG1 genotox,KinaseGlo FLuc,NPC1 promoter act
O=S(=O)(NCC1CCCO1)c1ccc(-c2ccc(Cl)cc2)cc1 (stereo unspecified),-14%,-62%,-9%,4%,-3%,-9%
COC(=O)c1sc(N2C(=O)C(O)=C(C(=O)c3ccc(C)o3)C2c2ccc([N+](=O)[O-])cc2)nc1C (stereo unspecified),1.8µM*,/,19µM*,?,/,3.5µM*
O=C(c1n[nH]c2ccccc12)N1CCN(S(=O)(=O)c2ccc(Cl)cc2)CC1,-1%,/,2%,-2%,/,-3%
CS(=O)(=O)N(CC(=O)Nc1ccc2c(c1)OCO2)c1ccccc1,0%,-7%,3%,8%,-3%,1%
NC(=O)c1ccc(-c2ncc(-c3ccccc3)o2)cc1,?,0.5µM*,2.1µM*,0.18µM*,-5%,0.28µM*
Cc1ccccc1N=Cc1cccc(O)c1O,-4%,29%,?,0%,2%,-8%
Cc1nc2ccccc2c(=O)n1/N=C/c1ccccc1Cl,?,/,11µM*,?,/,?
COc1cccc(NC(=O)c2cc3c(=O)n(Cc4cccnc4)ccc3nc2C)c1,/,/,-2%,/,/,/
CCOC(=O)c1c(C)oc2nc(C)nc(NCc3ccc(F)cc3)c12,/,/,5%,/,/,/
CCc1sc(C(=O)Nc2nc(-c3ccccn3)cs2)cc1C,/,/,/,14%,/,/
C=C(C)CNC(=S)Nc1nc2c(cc1C(=O)OCC)CCCC2,?,4.5µM*,13µM*,?,-1%,?
CCOc1ccccc1CNC(=O)C1CCN(c2nnc(-n3c(C)ccc3C)s2)CC1,/,/,4%,/,/,/
CC(C)c1ccc(/C=N/NC(=O)c2ccccc2Cl)cc1,1%,/,24µM*,?,0%,-17%
CCOc1ccc(OCc2ccc(C(=O)NN=Cc3ccc[nH]3)cc2)cc1,/,/,/,17%,/,/
O=C(OCc1ccccc1)c1cccc(-c2nnn(Cc3ccccc3)n2)c1,17%,7.9µM*,-3%,?,-6%,27%
CCN(CC)c1ccc(C(=O)n2cnc3ccccc32)cc1,?,2%,5.4µM*,7%,1%,?
Cc1ccccc1OCC(=O)Nc1cccc2nsnc12,0%,29%,?,17%,-4%,-2%
CCc1c(C)sc2c1CCN(Cc1ccccc1F)C2c1ccccc1 (stereo unspecified),/,/,-1%,/,/,/
C(=N\Nc1ccccc1)/c1nc2ccccc2s1,0.79µM*,/,1.5µM*,?,/,3.5µM*
CC(=O)Nc1ccc2nc(-c3cccnc3)[nH]c2c1,12%,-12%,?,2%,-9%,0%
CCOC(=O)c1cc(-c2ccc(OC)cc2)n(CCC(=O)Nc2ccccc2OC)c1C,/,/,-8%,/,/,/
Cc1ccc(C)c(OCCn2cc(C(=O)c3cccs3)c3ccccc32)c1,/,-13%,-2%,/,/,/
Cc1c(C(=O)N(C)C2CCCCC2)sc2nc3ccc(N)cc3n12,/,/,/,/,3%[39.9 µM],/
FC(F)Oc1ccc(NC(=S)NNc2ccnc3cc(Cl)ccc23)cc1,-2%,1%,3%,0%,0%,-5%
Cc1nn(-c2ccc3nnc(C)n3n2)c(C)c1CCC(=O)Nc1ccc(OC(F)(F)F)cc1,/,/,-5%,/,/,/
